# Screens from PubChem BioAssay.
# This is one part of a sample in which hits are shown more often than they occur.
# Pf Dd2 inh: qHTS Primary assay for Inhibitors of Plasmodium falciparum Dd2 growth in vitro; P. falciparum Dd2 growth, SYBR Green, 72 h; actives 4.3% (n = 120,000); Potency, µM (series often up to 28.9 µM), inactives show at the highest dose activity, negative = inhibition, most hits filed as inhibitors; active = well fitted inhibition curve with a large enough effect;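 note: plate controls were DMSO vehicle for no effect and reference drug for full effect; nearly all actives have a fitted effect of over 65% in size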
#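 Readout: SYBR Green fluorescence, 485 nm excitation, 535 nm emission, after ~16 h lysis at 37C. Before that, Dd2-infected red cells (2.5% hematocrit) grew 72 h with compound, 29 uM top final concentration.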
# An asterisk follows results filed as active; i = inactive; [ ] = dose if it differs, or a comment. Potency is the fitted concentration of half-maximal effect.
SMILES,Pf Dd2 inh
O=C(COc1ccc(F)cc1)N1CC(c2nc(CCOCC3CCOCC3)no2)C1,-20%
CC(=O)N1CCN(CC[C@@H]2CC[C@H](O)[C@@H](C(=O)N3CCOCC3)O2)CC1,26%[44.1 µM]
Cc1cc(C)c(CNC(=O)c2cc(-c3cccc4[nH]ccc34)cc3ncn(C)c23)c(=O)[nH]1,i
O=c1c2nc(-c3ccncc3)ccc2ncn1-c1ccccc1,-17%[44.1 µM]
CC(C)N1CC2CCC(C1)N2Cc1cccc(C#N)c1,-8%[44.1 µM]
Cc1ccc(-c2nc3ncccn3c2Nc2ccc3c(c2)OCCO3)cc1,-21%
CCc1ccc2nc(N(CCN(CC)CC)C(=O)c3cccs3)sc2c1,-10%
Cc1c(CN(C)Cc2cccc3ncccc23)c(=O)n(-c2ccccc2)n1C,-4%
Cc1ccc(Nc2nnc(-c3ccc(C)c(S(=O)(=O)N4CCN(C)CC4)c3)c3ccccc23)c(C)c1,7.9µM*
COc1ccc(CN2Cc3[nH]cnc3C[C@H]2c2nc(-c3ccccn3)no2)cc1,-3%[44.1 µM]
Cc1oc(-c2cccc(Cl)c2)nc1CN1CCOCC1,2%
Cc1ccc(C(=O)NCc2nnc3cc(-c4nc(C(C)C)no4)ccn23)cc1F,-11%
COc1cc(C2c3c(-c4ccccc4O)n[nH]c3C(=O)N2Cc2ccco2)ccc1OCC(C)C (centres undefined),2.2µM*
O=C1c2ccccc2CN1C1CCN(Cc2cccnc2)CC1,22%
CN1c2cc(C(=O)Nc3cc(F)cc(F)c3)ccc2C(=O)N2CCCCCC21 (centres undefined),4.5µM*
COCC1CCCN(Cc2nc(C(c3ccccc3)c3ccccc3)no2)C1 (centres undefined),11µM*
O=C(NC1CCN(c2cc(C(F)(F)F)ncn2)CC1)c1ccccc1,27%
O=C(O)C1=NOC2CN([S+](=O)([O-])c3cccs3)CC12 (centres undefined),31%
O=C1CC(c2noc(-c3ccc4c(c3)OCO4)n2)CN1c1ccc(Cl)cc1 (centres undefined),4%
COc1ccc(-c2cc(N3CCC(NC(=O)COc4ccc(F)cc4)CC3)n[nH]2)cc1,-10%
CCOC(=O)C1=C(C)N=C2SC=C(CC(=O)Nc3ccc(OC)cc3)N2C1c1ccccc1F (centres undefined),4.5µM*
CCc1ccccc1NC(=O)c1cc(S(=O)(=O)NC2CCCC2)ccc1F,-1%
COCCO[C@H]1C(=O)N(C2CCN(C(=O)c3cc4ccccc4[nH]3)CC2)[C@H]1c1ccncc1,i
CCc1cc(=O)n(CC(=O)Nc2ccccc2)c(-c2ccccc2)n1,-3%
CCOc1ccc(CN2C(=O)c3ccccc3Sc3ccc(C(=O)NCc4ccc5c(c4)OCO5)cc32)cc1,10µM*
SMILES,Pf Dd2 inh
CC(C)C(=O)NCC1Cn2cccc2C(=O)N1Cc1ccccc1 (centres undefined),i
Cc1oc2ccn(Cc3ccc(F)cc3)c(=O)c2c1C(=O)N1CCN(c2ccccn2)CC1,-5%
CCc1cnc(N2CCC(COc3ccc4c(cnn4CCC(=O)O)c3)CC2)nc1,i
Cc1cc2ncc(C(=O)NCCc3ccccc3F)cn2n1,-3%[44.1 µM]
CCN1C(=O)C(CC(=O)NCc2ccccn2)Sc2ncccc21 (centres undefined),2%
CN(C)c1ccc(CN[C@H]2CO[C@H]3[C@@H]2OC[C@H]3OC(=O)Nc2ccc(Oc3ccccc3)cc2)cc1,i
Cc1noc(-c2ccn3c(CNC(=O)c4ccc(F)cc4Cl)nnc3c2)n1,-22%
CNC(=O)[C@@H]1C[C@@H](O)CN1C1CCN(C(=O)c2nn(C)c3ccccc23)CC1,-9%
COCCN1C(=O)CS(=O)(=O)C12CCN(C(=O)Cc1ccccc1C)CC2,3%
CCc1ccccc1CN1CCC2(CC1)Cc1ccccc1CNC2=O,-9%
CN(CC1(C)CCOCC1)C(=O)NCc1ccco1,-9%
O=C1NC2(Cc3ccccc31)CN(Cc1c[nH]c3ccccc13)C2,-10%
Fc1ccc(CN2Cc3[nH]cnc3C[C@H]2c2nc(-c3ccc(F)c(Cl)c3)no2)cc1,11µM*
COCCN1CCCCCC(O)c2cc(C(=O)Nc3cc(C)ccc3OC)ccc21 (centres undefined),-1%
CN(CC1CCOCC1)S(=O)(=O)c1cccc(F)c1,2%
CNC(=O)c1cnn2c1CN([S+](=O)([O-])c1cccc(C(F)(F)F)c1)CC2,3%
CN(Cc1cccnc1)c1nc2c(c(=O)[nH]1)CCN(Cc1ccc(Cl)cc1F)CC2,i[5.79 µM]
Cc1ccsc1C(=O)N1CCC(c2nc(C3CCOCC3)no2)C1 (centres undefined),16%
O=C(c1ccc(F)cc1)N1CCC(C(=O)O)(c2ccccc2)CC1,3%
CN1CCCCCCN(C(=O)NCc2ccccc2)CCC1=O,9%
N#Cc1ccc(C(=O)Nc2ccc3c(c2)N(C2CCCC2)C(=O)c2ccccc2S3)cc1,11µM*
COCCN1C(=O)[C@@H]2C[C@@H](CN2Cc2ccc(C#N)cc2)Oc2ccccc21,-11%[44.1 µM]
CCN1c2cc(C(=O)Nc3cccc(C)c3)ccc2C(=O)N2CCCCC21 (centres undefined),i
COCCNC(=O)[C@@H]1C[C@H](Oc2cccnc2)CN1C(=O)c1ocnc1C,22%
Cc1ccc(C2CCN(C(=O)c3cnn(-c4cccc(Cl)c4)c3C3CCN(C(=O)OC(C)(C)C)CC3)C2)cc1 (centres undefined),4.5µM*
SMILES,Pf Dd2 inh
Cc1cccc(-c2nc(Cn3c(=O)cc(-c4ccccc4)c4c(C)nn(C)c43)c(C)o2)c1,-12%
CCOC(=O)c1c(NC(=O)COc2ccc(Br)cc2)sc2c1CCCC2,20%
COc1ccc(-c2noc(-c3nnn(-c4ccc(C)cc4C)c3C)n2)cc1,25%
COc1ccccc1-c1cc2c(ccn2C)c(C(=O)NCc2cnccn2)n1,i
COc1ccc(C(=O)NCCn2cccc2-c2nc(-c3ccccc3)no2)cc1F,5µM*
Cc1cccc(C(=O)NC2CCN(c3cc(-c4ccc(F)cc4)[nH]n3)C2)c1 (centres undefined),10µM*
CC(C)CCCC1CN(C(=O)c2c(O)cccc2O)CCO1 (centres undefined),0%
O=C(NCCc1ccccc1)c1ccc(Cn2c(SCc3ccc(F)cc3)nc3cccnc32)cc1,i
CCOc1ccccc1CN(CCc1ccc2c(c1)OCO2)Cc1cc(OC)c(OC)cc1OC,4µM*
O=C(CSc1nc(-c2ccccc2)no1)N1CCN(c2ccccc2)CC1,10µM*
O=C(O)C1(Oc2ccc(Cl)cc2)CCN(c2cnccn2)CC1,20%
c1ccc(CC2=NOC3(CCN(Cc4ccccc4)C3)C2)cc1 (centres undefined),4.5µM*
FC(F)(F)c1ccc(CN2CCCC3(CC(Cc4ccccc4)=NO3)C2)cc1 (centres undefined),-15%
O=C(CC1CCCC1)N1CCC2(CC1)CC(N(C(=O)c1ccccc1)C1CC1)CCO2 (centres undefined),-9%
CCc1ccc2nc(C)cc(C(=O)N3CCN(c4ccccc4)C(=O)C3)c2c1,i
Fc1ccc(CNC2(Cc3cc(-c4ccccc4)on3)COC2)cc1,-11%[44.1 µM]
Cc1ccc(NC(=O)NC2CCN(C(=O)N3CC4CC(C3)[C@H]3CCCC(=O)N3C4)CC2)cc1C (some centres undefined),i
CC(=O)c1ccc(NC(=O)O[C@@H]2CO[C@H]3[C@@H]2OC[C@@H]3n2nnnc2-c2ccc(CN3CCOCC3)cc2)cc1,i
COc1ccccc1N1CCN(C(=O)C2CC(=O)N(c3n[nH]c4cccc(F)c34)C2)CC1 (centres undefined),7.1µM*
